# According to PubChem BioAssay (EPA / NIEHS):
# Where “and” joins values, the source holds several entries; their conditions need not be identical. Equal values may be shown once. Records with an inconclusive call do not appear. More than one record can exist for a structure, and the calls need not agree. Calls of active or inactive are those of the source. Rule for the calls: active = hit-call score of the fitted dose curve at least 0.9, where 1 is the maximum; inconclusive = response in the unintended direction; inactive = score below 0.9.
# Key:
# [1] = NVS_IC_rCaDHPRCh_L: NovaScreen (NVS) Ion Channel Assay for rat Calcium Channel, Type L, Dihydropyridine Site (CaDHPRCh_L) (AID 2283320)
# Method in brief: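 Radioligand binding to dihydropyridine site on rat cortical membranes, filter-based scintillation counting, 1 h after dosing. Screened in duplicate at 25 uM; actives rerun in concentration-response up to 50 uM. Loss of signal versus DMSO baseline.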
# [2] = target: rat Adrenergic Receptor, Beta (Adrb), Non-selective Binding, Adrb1 (gene 24925) (UniProt P18090); assay: NVS_GPCR_rAdrb_NonSelective: NovaScreen (NVS) G Protein-Coupled Receptor Assay for rat Adrenergic Receptor, Beta (Adrb), Non-selective Binding (AID 2283298)
# Method in brief: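 Non-selective beta-adrenergic radioligand binding in rat cortical membranes, 1 h incubation, filter-based scintillation read-out. Primary screen 25 uM in duplicate; hits retested in concentration-response up to 50 uM, DMSO baseline.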
# [3] = target: rat Histamine Receptor (H3), Hrh3 (gene 85268) (UniProt Q9QYN8); assay: NVS_GPCR_rH3: NovaScreen (NVS) G Protein-Coupled Receptor Assay for rat Histamine Receptor (H3) (AID 2283303)
# Method in brief: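 Rat forebrain membranes incubated 1 h with compound; radioligand displacement measured by filter-based scintillation counting. Single-concentration duplicates at 25 µM, then concentration-response up to 50 µM, relative to DMSO.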
# [4] = target: Sodium channel protein type 1 subunit alpha (Rattus norvegicus) (UniProt P04774); assay: NVS_IC_rNaCh_site2: NovaScreen (NVS) Ion Channel Assay for rat Sodium Channel, Site 2 (NaCh) (AID 2283322);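 note: hit means loss of radioligand binding signal relative to DMSO so AC50 marks displacement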
# Method in brief: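 Membranes: rat forebrain. Format: competitive radioligand displacement, filter separation, scintillation readout, 1 h exposure. Primary screen in duplicate at 25 uM; actives retested in concentration series.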
# [5] = target: rat Adrenergic Receptor, Alpha 2 (Adra2), Non-selective Binding, Adra2a (gene 25083) (UniProt P22909); assay: NVS_GPCR_rAdra2_NonSelective: NovaScreen (NVS) G Protein-Coupled Receptor Assay for rat Adrenergic Receptor, Alpha 2 (Adra2), Non-selective Binding (AID 2283299)
# Method in brief: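 Rat cortical membranes, radioligand competitive displacement read by filter-based scintillation counting 1.25 hours after dosing. Primary screen in duplicate at 25 uM; actives followed up in concentration series.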
# [6] = target: rat Neurokinin-3 Receptor (NK3), Tacr3 (gene 24808) (UniProt P16177); assay: NVS_GPCR_rNK3: NovaScreen (NVS) G Protein-Coupled Receptor Assay for rat Neurokinin-3 Receptor (NK3) (AID 2283310)
# Method in brief: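 Rat cortical membranes; radioligand binding with filtration and scintillation counting, 2 h after dosing. Primary screen in duplicate at 25 uM, then concentration-response up to 50 uM; loss of binding signal relative to DMSO.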
# [7] = target: rat Opioid Receptor, Non-selective Sodium (Na+) Binding, Oprm1 (gene 25601) (UniProt P33535); assay: NVS_GPCR_rOpiate_NonSelectiveNa: NovaScreen (NVS) G Protein-Coupled Receptor Assay for rat Opioid Receptor, Non-selective Sodium (Na+) Binding (AID 2283311)
# Method in brief: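 Rat forebrain membranes, radioligand displacement with filter scintillation counting, 1.5 h incubation. Screened in duplicate at 25 µM; hits then run in concentration-response up to 50 µM; loss of binding fitted versus DMSO.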
# [8] = target: rat Somatostatin Receptor (SST), Sstr1 (gene 25033) (UniProt P28646); assay: NVS_GPCR_rSST: NovaScreen (NVS) G Protein-Coupled Receptor Assay for rat Somatostatin Receptor (SST) (AID 2283314)
# Method in brief: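 Rat forebrain membranes; radioligand displacement read by filter-based scintillation counting 1 h after dosing. Primary screen in duplicate at 25 uM. Actives (e.g., 30% inhibition) were rerun as concentration-response to 50 uM max and fitted against DMSO.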
# [9] = target: rat Vasopressin 1 Receptor (V1), Avpr1a (gene 25107) (UniProt P30560); assay: NVS_GPCR_rV1: NovaScreen (NVS) G Protein-Coupled Receptor Assay for rat Vasopressin 1 Receptor (V1) (AID 2283316)
# Method in brief: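 Radioligand binding on rat liver membranes, 1.5 h incubation, filter-based scintillation counting. Single 25 uM screen in duplicate; chemicals meeting threshold (e.g. 30% inhibition) run in concentration-response up to 50 uM.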
# [10] = target: rat Glutamate, AMPA Site (AMPA), Gria1 (gene 50592) (UniProt P19490); assay: NVS_LGIC_rAMPA: NovaScreen (NVS) Ligand-Gated Ion Channel Assay for rat Glutamate, AMPA Site (AMPA) (AID 2283324)
# Method in brief: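 Rat forebrain membranes; radioligand binding read 1 h after dosing by filtration and scintillation counting. Duplicate single-point screen at 25 uM, then concentration-response to 50 uM for threshold hits (e.g. 30% inhibition); loss of signal vs DMSO.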
# [11] = target: Adra2b (gene 24174) (UniProt P19328); assay: NVS_GPCR_rmAdra2B: NovaScreen (NVS) G Protein-Coupled Receptor Assay for hybird cells Adrenergic, Alpha 2B Receptor (Adra2B) (AID 2283306)
# Method in brief: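 Radioligand filter-binding assay on membrane proteins from neuroglioma/blastoma hybrid cells (rodent), 1 h after dosing; scintillation counting, loss of signal vs DMSO. Primary screen in duplicate at 25 uM, actives then run in concentration series.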
# [12] = target: rat Neonicotinoid receptor (NNR), Chrna7 (gene 25302) (UniProt Q05941); assay: NVS_LGIC_rNNR_BungSens: NovaScreen (NVS) Ligand-Gated Ion Channel Assay for rat Neonicotinoid receptor (NNR) (AID 2283315)
# Method in brief: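 Radioligand displacement binding on rat cortical membranes, 2.5 h incubation, filtration and scintillation counting. Loss of specific binding fitted relative to DMSO.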
# [13] = target: rat Neurokinin-1 Receptor (NK1), Tacr1 (gene 24807) (UniProt P14600); assay: NVS_GPCR_rNK1: NovaScreen (NVS) G Protein-Coupled Receptor Assay for rat Neurokinin-1 Receptor (NK1) (AID 2283309)
# Method in brief: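 Rat submaxillary gland membranes; radioligand displacement read by filter-based scintillation counting after 1 h. Primary screen in duplicate at 25 uM; actives retested in concentration series; loss of binding fitted versus DMSO.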
# [14] = target: rat Opioid Receptor, Non-selective Binding, Oprm1 (gene 25601) (UniProt P33535); assay: NVS_GPCR_rOpiate_NonSelective: NovaScreen (NVS) G Protein-Coupled Receptor Assay for rat Opioid Receptor, Non-selective Binding (AID 2283318)
# Method in brief: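 Rat forebrain membranes, cell-free radioligand binding with filter-based scintillation counting, read 1.5 h after dosing. Primary screen in duplicate at 25 uM; actives retested in concentration series. Loss of signal versus DMSO baseline scored.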
# [15] = target: human Serotonin, 5-Hydroxytryptamine Receptor 3 (5HT3), HTR3A (gene 3359) (UniProt P46098); assay: NVS_LGIC_h5HT3: NovaScreen (NVS) Ligand-Gated Ion Channel Assay for human Serotonin, 5-Hydroxytryptamine Receptor 3 (5HT3) (AID 2283325)
# Method in brief: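 Radioligand displacement binding to human 5-HT3 from HEK293 membranes, read by filter-based scintillation counting after 1 h. Screen at 25 uM in duplicate; chemicals passing threshold were retested in concentration-response up to 50 uM.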
# [16] = target: Metabotropic glutamate receptor 1 (Rattus norvegicus) (UniProt P23385); assay: NVS_GPCR_rmMGluR1: NovaScreen (NVS) G Protein-Coupled Receptor Assay for rat Glutamate Metabotropic Receptor 1 (MGluR1) (AID 2283305)
# Method in brief: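 Rat cerebellum membrane preparation, radioligand displacement binding read by filter-based scintillation counting 1 hour after dosing. Initial duplicate single-point screen at 25 uM, then concentration-response up to 50 uM; loss of signal versus DMSO baseline scored.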
# [17] = system: NCBI gene 24521; assay: NVS_IC_rKATPCh: NovaScreen (NVS) Ion Channel Assay for rat Potassium Channel, ATP-Sensitive (KATPCh) (AID 2283319)
# Method in brief: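 Rat cortical membranes; radioligand binding at ATP-sensitive K channel site, filter-based scintillation counting 2 h after dosing. Single-point duplicate screen at 25 uM, hits rerun in concentration-response up to 50 uM; loss of signal versus DMSO.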
# [18] = target: rat Adrenergic, Alpha 1A Receptor (Adra1A), Adra1a (gene 29412) (UniProt P43140); assay: NVS_GPCR_rAdra1A: NovaScreen (NVS) G Protein-Coupled Receptor Assay for rat Adrenergic, Alpha 1A Receptor (Adra1A) (AID 2283296)
# Method in brief: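 Rat cortical membranes pretreated with chlorethyl clonidine; competitive radioligand displacement, 1 h. Filter-based scintillation counting. Primary screen in duplicate at 25 uM, actives followed in concentration series.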
# Sequence of rat Neonicotinoid receptor (NNR), Chrna7 (gene 25302) (Q05941 whole entry, looked up): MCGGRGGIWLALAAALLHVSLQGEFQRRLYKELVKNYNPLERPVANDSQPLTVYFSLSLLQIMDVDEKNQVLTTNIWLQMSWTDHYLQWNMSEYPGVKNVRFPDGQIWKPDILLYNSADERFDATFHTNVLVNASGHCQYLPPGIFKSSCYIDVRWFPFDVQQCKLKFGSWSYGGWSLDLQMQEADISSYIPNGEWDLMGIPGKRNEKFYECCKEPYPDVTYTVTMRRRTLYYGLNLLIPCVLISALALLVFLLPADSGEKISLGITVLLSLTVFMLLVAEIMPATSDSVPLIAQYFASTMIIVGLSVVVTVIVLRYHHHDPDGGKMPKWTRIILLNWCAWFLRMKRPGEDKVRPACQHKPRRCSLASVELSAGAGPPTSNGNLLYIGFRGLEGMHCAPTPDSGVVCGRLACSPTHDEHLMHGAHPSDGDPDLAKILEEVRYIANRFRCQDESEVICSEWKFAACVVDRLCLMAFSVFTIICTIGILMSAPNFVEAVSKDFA
# Sequence of rat Glutamate, AMPA Site (AMPA), Gria1 (gene 50592) (P19490 whole entry, looked up): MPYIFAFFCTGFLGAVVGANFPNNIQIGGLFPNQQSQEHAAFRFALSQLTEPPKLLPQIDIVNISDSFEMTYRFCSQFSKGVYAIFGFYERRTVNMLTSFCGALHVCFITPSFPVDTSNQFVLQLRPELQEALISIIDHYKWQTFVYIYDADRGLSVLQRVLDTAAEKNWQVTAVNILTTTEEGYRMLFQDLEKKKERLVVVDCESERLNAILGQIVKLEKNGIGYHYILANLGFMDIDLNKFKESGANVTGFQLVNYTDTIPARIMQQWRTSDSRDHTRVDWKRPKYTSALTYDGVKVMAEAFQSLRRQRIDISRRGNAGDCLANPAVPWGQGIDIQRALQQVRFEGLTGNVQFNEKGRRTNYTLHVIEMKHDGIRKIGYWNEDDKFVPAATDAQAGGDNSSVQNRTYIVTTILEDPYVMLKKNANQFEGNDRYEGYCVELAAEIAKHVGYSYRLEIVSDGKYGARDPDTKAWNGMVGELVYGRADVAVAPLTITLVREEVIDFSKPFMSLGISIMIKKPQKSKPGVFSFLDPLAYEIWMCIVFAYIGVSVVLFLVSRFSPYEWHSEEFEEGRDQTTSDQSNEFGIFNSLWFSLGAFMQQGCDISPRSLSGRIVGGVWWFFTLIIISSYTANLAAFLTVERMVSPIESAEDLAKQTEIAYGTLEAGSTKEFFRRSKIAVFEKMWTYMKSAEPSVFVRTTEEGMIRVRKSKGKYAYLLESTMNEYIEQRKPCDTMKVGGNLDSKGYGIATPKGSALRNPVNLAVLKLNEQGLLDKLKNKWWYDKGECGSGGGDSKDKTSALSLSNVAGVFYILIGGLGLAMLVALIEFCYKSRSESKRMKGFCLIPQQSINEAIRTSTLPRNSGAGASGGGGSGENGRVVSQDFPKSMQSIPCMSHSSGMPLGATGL
# Sequence of rat Adrenergic Receptor, Alpha 2 (Adra2), Non-selective Binding, Adra2a (gene 25083) (P22909 whole entry, looked up): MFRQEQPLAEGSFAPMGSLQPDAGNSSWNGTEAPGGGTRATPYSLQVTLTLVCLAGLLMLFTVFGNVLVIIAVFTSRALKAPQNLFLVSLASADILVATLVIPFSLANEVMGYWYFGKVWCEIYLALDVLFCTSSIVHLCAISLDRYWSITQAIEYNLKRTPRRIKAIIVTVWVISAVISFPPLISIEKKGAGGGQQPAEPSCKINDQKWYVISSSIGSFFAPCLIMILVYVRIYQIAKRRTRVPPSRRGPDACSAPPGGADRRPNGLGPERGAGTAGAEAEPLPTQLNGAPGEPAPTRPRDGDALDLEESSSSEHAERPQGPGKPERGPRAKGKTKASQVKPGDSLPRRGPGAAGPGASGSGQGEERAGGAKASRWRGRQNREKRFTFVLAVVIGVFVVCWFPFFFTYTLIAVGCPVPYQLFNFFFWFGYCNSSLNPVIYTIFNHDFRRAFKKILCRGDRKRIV
# Sequence of Adra2b (gene 24174) (P19328 whole entry, looked up): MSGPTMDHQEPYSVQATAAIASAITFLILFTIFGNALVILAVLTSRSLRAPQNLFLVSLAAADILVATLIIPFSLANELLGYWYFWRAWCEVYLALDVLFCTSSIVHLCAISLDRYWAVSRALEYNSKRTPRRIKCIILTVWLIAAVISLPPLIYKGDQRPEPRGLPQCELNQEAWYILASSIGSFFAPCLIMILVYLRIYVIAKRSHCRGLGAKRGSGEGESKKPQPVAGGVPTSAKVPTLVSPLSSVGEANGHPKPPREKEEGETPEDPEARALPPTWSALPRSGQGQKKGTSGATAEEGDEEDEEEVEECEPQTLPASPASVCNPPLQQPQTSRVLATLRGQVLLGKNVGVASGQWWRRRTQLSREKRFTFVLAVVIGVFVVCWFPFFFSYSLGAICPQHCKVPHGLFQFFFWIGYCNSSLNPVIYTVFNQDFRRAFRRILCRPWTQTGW
# Sequence of rat Opioid Receptor, Non-selective Binding, Oprm1 (gene 25601) (P33535 whole entry, looked up): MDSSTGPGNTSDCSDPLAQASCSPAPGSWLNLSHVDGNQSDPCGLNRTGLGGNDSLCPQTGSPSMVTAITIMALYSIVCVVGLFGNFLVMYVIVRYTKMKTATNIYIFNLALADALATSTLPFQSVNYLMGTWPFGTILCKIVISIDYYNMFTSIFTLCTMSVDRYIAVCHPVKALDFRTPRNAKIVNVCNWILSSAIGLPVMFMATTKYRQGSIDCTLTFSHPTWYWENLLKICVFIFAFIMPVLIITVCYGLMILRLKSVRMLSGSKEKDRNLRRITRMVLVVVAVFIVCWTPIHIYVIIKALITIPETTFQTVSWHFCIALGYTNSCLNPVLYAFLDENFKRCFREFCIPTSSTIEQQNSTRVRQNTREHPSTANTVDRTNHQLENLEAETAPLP
# Sequence of rat Opioid Receptor, Non-selective Sodium (Na+) Binding, Oprm1 (gene 25601) (P33535 whole entry, looked up): as above
# Sequence of Metabotropic glutamate receptor 1 (Rattus norvegicus) (P23385 whole entry, looked up): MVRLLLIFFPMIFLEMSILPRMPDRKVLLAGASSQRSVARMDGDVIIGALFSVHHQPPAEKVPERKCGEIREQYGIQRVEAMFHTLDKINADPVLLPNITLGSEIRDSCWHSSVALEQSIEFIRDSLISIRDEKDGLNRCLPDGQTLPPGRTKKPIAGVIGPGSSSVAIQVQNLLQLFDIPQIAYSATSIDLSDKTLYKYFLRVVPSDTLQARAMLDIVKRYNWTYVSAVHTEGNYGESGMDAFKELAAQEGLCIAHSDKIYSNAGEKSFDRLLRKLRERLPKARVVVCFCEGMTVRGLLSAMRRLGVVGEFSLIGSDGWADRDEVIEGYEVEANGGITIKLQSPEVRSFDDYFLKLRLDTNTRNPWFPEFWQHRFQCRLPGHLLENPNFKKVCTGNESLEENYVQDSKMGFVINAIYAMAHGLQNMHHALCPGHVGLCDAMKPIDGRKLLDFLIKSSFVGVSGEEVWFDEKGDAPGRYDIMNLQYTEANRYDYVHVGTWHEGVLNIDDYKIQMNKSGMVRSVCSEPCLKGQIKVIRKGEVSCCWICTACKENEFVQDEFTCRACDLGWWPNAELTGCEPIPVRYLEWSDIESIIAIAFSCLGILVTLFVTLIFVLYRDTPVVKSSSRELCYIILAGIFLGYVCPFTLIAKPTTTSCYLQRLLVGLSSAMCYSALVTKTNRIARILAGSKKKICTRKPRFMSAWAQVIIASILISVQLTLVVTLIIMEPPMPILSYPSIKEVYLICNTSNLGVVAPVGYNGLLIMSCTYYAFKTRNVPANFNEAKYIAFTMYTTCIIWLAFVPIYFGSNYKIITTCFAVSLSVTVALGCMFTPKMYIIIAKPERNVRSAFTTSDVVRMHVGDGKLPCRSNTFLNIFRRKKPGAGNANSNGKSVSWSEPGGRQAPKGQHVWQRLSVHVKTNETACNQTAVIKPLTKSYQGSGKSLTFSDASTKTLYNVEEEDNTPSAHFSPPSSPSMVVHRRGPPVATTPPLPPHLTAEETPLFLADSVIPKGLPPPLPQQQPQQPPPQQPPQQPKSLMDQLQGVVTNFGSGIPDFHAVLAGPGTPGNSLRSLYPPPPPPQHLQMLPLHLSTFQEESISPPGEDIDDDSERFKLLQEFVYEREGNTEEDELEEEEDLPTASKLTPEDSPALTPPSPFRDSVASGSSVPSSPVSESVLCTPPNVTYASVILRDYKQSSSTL
# Sequence of rat Somatostatin Receptor (SST), Sstr1 (gene 25033) (P28646 whole entry, looked up): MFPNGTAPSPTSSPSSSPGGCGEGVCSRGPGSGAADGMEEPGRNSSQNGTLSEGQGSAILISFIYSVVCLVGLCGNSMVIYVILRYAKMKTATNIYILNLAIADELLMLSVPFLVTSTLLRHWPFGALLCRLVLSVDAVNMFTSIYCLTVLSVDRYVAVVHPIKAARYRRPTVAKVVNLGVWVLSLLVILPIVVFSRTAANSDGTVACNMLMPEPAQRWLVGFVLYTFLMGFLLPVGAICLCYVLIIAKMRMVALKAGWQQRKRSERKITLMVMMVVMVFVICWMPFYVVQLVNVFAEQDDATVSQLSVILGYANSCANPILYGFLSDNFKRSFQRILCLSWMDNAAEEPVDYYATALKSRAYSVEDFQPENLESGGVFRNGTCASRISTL
# Sequence of rat Neurokinin-1 Receptor (NK1), Tacr1 (gene 24807) (P14600 whole entry, looked up): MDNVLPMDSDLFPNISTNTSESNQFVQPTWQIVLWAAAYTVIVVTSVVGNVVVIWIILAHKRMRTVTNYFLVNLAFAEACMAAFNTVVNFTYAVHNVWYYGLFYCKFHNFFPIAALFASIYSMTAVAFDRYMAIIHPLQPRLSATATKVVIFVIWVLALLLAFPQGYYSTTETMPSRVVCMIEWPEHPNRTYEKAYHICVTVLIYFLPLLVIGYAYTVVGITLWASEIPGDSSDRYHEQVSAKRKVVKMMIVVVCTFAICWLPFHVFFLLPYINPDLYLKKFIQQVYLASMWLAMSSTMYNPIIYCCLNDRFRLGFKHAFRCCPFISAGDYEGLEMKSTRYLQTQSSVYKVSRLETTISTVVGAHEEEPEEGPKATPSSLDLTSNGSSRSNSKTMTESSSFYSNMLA
smiles,measurement,setting,value
CCOC(=O)C(C)Oc1ccc(Oc2nc3ccc(Cl)cc3o2)cc1 (configuration not stated),outcome,[1],inactive
CCOC(=O)[C@H](C)Oc1ccc(Oc2nc3ccc(Cl)cc3o2)cc1,outcome,[2],inactive
CCCOC(=O)NCCCN(C)C,AC50,[3],18.1 µM (active)
OB(O)O,outcome,[4],inactive
S=C(S)NCCNC(=S)S.[Mn+2].[S-]C([S-])=NCCN=C([S-])[S-].[Zn+2],AC50,[5],12.5 µM (active) and 15.4 µM (active)
same,outcome,[5],inactive
same,outcome,[6],inactive
same,outcome,[7],inactive
same,AC50,[8],1.49 µM (active)
same,outcome,[8],inactive
same,outcome,[9],inactive
same,AC50,[10],4.81 µM (active)
same,outcome,[10],inactive
C[C@]12C[C@H](O)[C@H]3[C@@H](CCC4=CC(=O)CC[C@@]43C)[C@@H]1CC[C@@H]2C(=O)CO,outcome,[11],inactive
same,outcome,[12],inactive
C[C@]12CC[C@@H]3c4ccc(O)cc4C[C@@H](CCCCCCCCCS(=O)CCCC(F)(F)C(F)(F)F)[C@H]3[C@@H]1CC[C@@H]2O (some centres not stated),outcome,[13],inactive
CC(C)(c1ccc(O)cc1)c1ccc(O)cc1,outcome,[5],inactive
same,outcome,[11],inactive
same,AC50,[7],25.4 µM (active) and 17 µM (active) and 20.5 µM (active)
same,outcome,[12],inactive
same,AC50,[14],25.4 µM (active) and 17.6 µM (active)
same,outcome,[1],inactive
same,AC50,[4],25.4 µM (active)
same,outcome,[4],inactive
same,outcome,[15],inactive
CCCCOCCOCCOCc1cc2c(cc1CCC)OCO2,outcome,[16],inactive
CSC(=O)c1cccc2nnsc12,outcome,[7],inactive
c1ccc(Nc2ccccc2)cc1,outcome,[17],inactive
O=C(c1ccc(O)cc1O)c1ccc(O)cc1O,outcome,[16],inactive
same,outcome,[12],inactive
same,outcome,[1],inactive
C=CCOC(Cn1ccnc1)c1ccc(Cl)cc1Cl (configuration not stated),AC50,[18],17.3 µM (active)
same,AC50,[11],6.96 µM (active)
same,AC50,[13],37.8 µM (active)
same,outcome,[7],inactive
same,AC50,[14],9.36 µM (active)
same,AC50,[4],4.57 µM (active)
